Results taken from PubChem BioAssay AID623996 (NMMLSC, 2012).
Entries with a potency or affinity are not part of this list. Active and inactive are the calls of the source.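 Rule for the calls: active = fitted concentration giving half the maximal Nile Red retention below 100 µM; inactive = the rest.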

target: Multidrug resistance protein CDR1 (Candida albicans) (UniProt P43071); test: CaCdr1 efflux pump inhibitor potency, dose response, singleplex, Cherry Pick2 set (AID 623996); conditions: S. cerevisiae AD/CaCDR1, Nile Red efflux inhibition, flow cytometry; series mostly up to 100 µM
Sequence (P43071 whole entry, looked up): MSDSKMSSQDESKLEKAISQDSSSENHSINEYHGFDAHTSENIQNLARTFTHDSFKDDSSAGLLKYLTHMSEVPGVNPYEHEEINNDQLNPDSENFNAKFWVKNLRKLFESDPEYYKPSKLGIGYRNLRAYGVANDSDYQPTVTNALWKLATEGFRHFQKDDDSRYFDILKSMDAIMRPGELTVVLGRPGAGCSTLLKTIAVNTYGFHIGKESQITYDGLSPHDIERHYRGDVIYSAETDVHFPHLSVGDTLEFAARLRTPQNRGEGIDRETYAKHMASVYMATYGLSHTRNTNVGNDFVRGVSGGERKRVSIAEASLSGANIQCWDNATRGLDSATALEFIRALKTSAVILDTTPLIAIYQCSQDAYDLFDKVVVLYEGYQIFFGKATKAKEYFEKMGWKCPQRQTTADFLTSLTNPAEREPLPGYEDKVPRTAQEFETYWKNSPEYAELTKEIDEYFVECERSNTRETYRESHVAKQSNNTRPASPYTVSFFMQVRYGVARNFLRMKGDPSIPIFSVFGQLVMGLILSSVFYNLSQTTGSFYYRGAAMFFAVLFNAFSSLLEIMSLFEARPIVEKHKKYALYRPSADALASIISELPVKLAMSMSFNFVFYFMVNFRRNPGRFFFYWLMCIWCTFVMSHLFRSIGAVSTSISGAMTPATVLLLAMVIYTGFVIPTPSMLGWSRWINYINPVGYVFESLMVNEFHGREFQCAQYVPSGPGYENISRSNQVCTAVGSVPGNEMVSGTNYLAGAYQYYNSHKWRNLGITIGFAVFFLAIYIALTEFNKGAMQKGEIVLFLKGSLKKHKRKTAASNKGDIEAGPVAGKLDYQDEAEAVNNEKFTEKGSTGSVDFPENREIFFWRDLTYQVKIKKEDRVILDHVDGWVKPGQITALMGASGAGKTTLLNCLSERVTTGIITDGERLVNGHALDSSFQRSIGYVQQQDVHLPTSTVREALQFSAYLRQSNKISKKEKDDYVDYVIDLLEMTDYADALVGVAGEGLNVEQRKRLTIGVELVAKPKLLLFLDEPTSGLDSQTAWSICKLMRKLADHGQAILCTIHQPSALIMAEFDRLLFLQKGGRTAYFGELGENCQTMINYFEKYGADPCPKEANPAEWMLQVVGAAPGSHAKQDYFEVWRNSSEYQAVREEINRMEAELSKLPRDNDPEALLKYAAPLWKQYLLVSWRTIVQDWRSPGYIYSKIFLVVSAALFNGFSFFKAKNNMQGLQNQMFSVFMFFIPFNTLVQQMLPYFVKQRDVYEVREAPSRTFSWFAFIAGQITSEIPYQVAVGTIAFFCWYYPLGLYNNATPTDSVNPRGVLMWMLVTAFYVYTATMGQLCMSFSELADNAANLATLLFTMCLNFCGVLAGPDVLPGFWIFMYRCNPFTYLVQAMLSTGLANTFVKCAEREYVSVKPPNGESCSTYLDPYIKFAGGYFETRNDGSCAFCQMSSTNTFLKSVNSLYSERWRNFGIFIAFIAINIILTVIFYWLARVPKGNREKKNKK

SMILES	outcome
O=C(C[n+]1cc(-c2ccc(F)cc2)n2c1CCC2)N1c2ccccc2Sc2ccccc21	inactive
Cc1ccc(N2CCN(C(=O)C3CCCN(c4ncnc5c4nc4n5CCCCC4)C3)CC2)c(C)c1 (centres undefined)	inactive
CC(C)C(=O)N1CCC2(CC1)Oc1ccc(Cl)cc1C(=O)C21CC(c2ccc(Cl)cc2)=NO1 (centres undefined)	inactive
CCO[C@@H]1OC(C(=O)Nc2ccccc2)=C[C@H](c2ccccc2)[C@H]1CCCO	inactive
Cc1ccc(-c2c[n+](CC(=O)N3c4ccccc4Sc4ccccc43)c3n2CCC3)cc1	inactive
OCCN1CCN(CC/C=C2/c3ccccc3Sc3ccc(C(F)(F)F)cc32)CC1	inactive
COc1ccc(OC)c2sc(NC(=O)c3ccc(Br)s3)nc12	inactive
Nc1ccc(C(=O)OCCc2ccccc2)cc1	inactive
O=C(CSc1nnc(Cc2cccs2)n1Cc1ccco1)Nc1cccc(Cl)c1	inactive
O=C(/C=C/c1cccs1)N1CCC2(CC1)Oc1ccc(F)cc1C(=O)C21CC(c2ccccc2)=NO1 (centres undefined)	inactive
Cc1cccc2sc(N(CCCN(C)C)C(=O)c3ccc(Cl)s3)nc12	inactive
COc1ncccc1C(=O)NC1CCCc2c1cnn2-c1cc(C)cc(C)c1 (centres undefined)	inactive
CCO[C@@H]1OC(C(=O)Nc2ccccc2)=C[C@H](c2ccc(Br)cc2)[C@H]1CCCO	inactive
CCCCN1Cc2cc(C(=O)c3cc(F)ccc3O)cnc2NC1=O	inactive
